From the supplement of paper PMC4840960 come the findings set out here.

The test system of test [1] is E18 rat cortical neuron-glia co-culture. Put plainly: fiber score / MBP score (myelination specific beyond OL differentiation) (ratio); higher = more myelination-specific MBP alignment. The settings on record: treatment time: 8 days (DIV5-DIV13). The essentials: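 Papain-dissociated primary E18 rat cortical co-cultures, plated at 20,000 cells/well on poly-d-lysine/laminin 96-well plates, were exposed to library compounds at 1 or 5 µM in myelination medium between DIV5 and DIV13. Following fixation in 4 % paraformaldehyde, cultures were stained for MBP, Olig2 and DAPI, and four 10X fields per well were analysed in duplicate wells. Values are the ratio of fiber score (continuous MBP fiber length per Olig2+ nucleus) to MBP score (thresholded MBP area × intensity per Olig2+ nucleus).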

Test [2] shares this test system. The test is described as follows: myelination (MBP fiber length per Olig2+ nucleus), % of 1 µM DAPT response (DMSO = 0) (% of DAPT); higher = more myelination, active = 50 or more. To be noted: treatment time: 8 days (DIV5-DIV13). The essentials:
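Myelination, expressed as continuous straight MBP fiber length per Olig2+ nucleus, was normalised to 0.1 % DMSO as 0 and a 1 µM positive control as 100. The cultures were primary E18 rat cortical co-cultures dissociated with papain and plated at 20,000 cells/well on poly-d-lysine/laminin-coated 96-well plates. They received library compounds at 1 or 5 µM in myelination medium between DIV5 and DIV13. Analysis covered four 10X fields per well in duplicate wells after 4 % paraformaldehyde fixation and immunostaining for MBP and Olig2 with DAPI.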

Where a name gives a salt, the structure may show the parent alone. ± gives the standard deviation of the averaged measurements.

As for `CC1=Nc2ccc(Cl)cc2S(=O)(=O)N1` [Diazoxide], the “fiber score / MBP score” value was 1.25 in test [1] (1 µM) and 0.573 in test [1] (5 µM). The myelination was 5.81 (inactive) in test [2] (1 µM) and -18.4 (inactive) in test [2] (5 µM).
Turning to `CCCNCC(O)COc1ccccc1C(=O)CCc1ccccc1` (stereo not given) [Propafenone], the “fiber score / MBP score” value in test [1] (1 µM) came out at 0.873; in test [1] (5 µM) it was 0.376. For the same compound, the myelination was -1.52 (inactive) in test [2] (1 µM) and -22.4 (inactive) in test [2] (5 µM).
Take `COC(=O)C1=C(C)NC(C)=C(C(=O)OCC(C)C)C1c1ccccc1[N+](=O)[O-]` (stereo not given) [Nisoldipine]: the “fiber score / MBP score” value in test [1] (1 µM) is 0.773. Besides, the myelination in test [2] (1 µM) is -11.1 (inactive).
Consider `CC[C@H](C)C(=O)O[C@H]1C[C@@H](C)C=C2C=C[C@H](C)[C@H](CC[C@@H]3C[C@@H](O)CC(=O)O3)[C@H]21` [Lovastatin], for which the “fiber score / MBP score” value in test [1] (1 µM) stood at 2.07; in test [1] (5 µM), 6.02. In addition, the figures for the myelination in test [2] (1 µM) and in test [2] (5 µM) were -6.08 (inactive) and 1.23 (inactive), respectively.
As for `CN(C)CCOc1ccc(/C(=C(/CCCl)c2ccccc2)c2ccccc2)cc1` [Toremifene], the “fiber score / MBP score” value in test [1] (1 µM) turned out to be 0.889. Also, the myelination in test [2] (1 µM) is 3.19 (inactive).
As for `CC(=O)OCC(=O)[C@@]12OC3(CCCC3)O[C@@H]1C[C@H]1[C@@H]3CCC4=CC(=O)C=C[C@]4(C)[C@@]3(F)[C@@H](O)C[C@@]12C` [Amcinonide], the “fiber score / MBP score” value came out at 0.868 in test [1] (1 µM) and 0.784 in test [1] (5 µM). The figures for the myelination in test [2] (1 µM) and in test [2] (5 µM) were -11.8 (inactive) and -42.6 (inactive), respectively.
Take `CCN(CC)C(=S)SSC(=S)N(CC)CC` [Disulfiram]: the “fiber score / MBP score” value in test [1] (1 µM) came to 1.15. The same compound had a myelination in test [2] (1 µM) of 148.
Consider `CN[C@H]1CC[C@@H](c2ccc(Cl)c(Cl)c2)c2ccccc21` [Sertraline], for which the results for the “fiber score / MBP score” value in test [1] (1 µM) and in test [1] (5 µM) were 0.689 ± 0.18 and 3.18, respectively. For the same compound, the values for the myelination in test [2] (1 µM) and in test [2] (5 µM) were -5.38 (inactive) and -24.9 (inactive), respectively.
Turning to `CC/C(=C(\c1ccccc1)c1ccc(OCCN(C)C)cc1)c1ccccc1` [Tamoxifen], in test [1] (1 µM), the “fiber score / MBP score” value came to 0.507. In addition, the myelination in test [2] (1 µM) was -18.7 (inactive).
As for `Oc1ccc(C2CNCCc3c2cc(O)c(O)c3Cl)cc1` (stereo not given) [Fenoldopam], the “fiber score / MBP score” value was found to be 0.941 in test [1] (1 µM) and 0.611 in test [1] (5 µM). In addition, the myelination is -10.8 (inactive) in test [2] (1 µM) and -45 (inactive) in test [2] (5 µM).
On to `CN(CCOc1ccc(CC2SC(=O)NC2=O)cc1)c1ccccn1` (stereo not given) [Rosiglitazone maleate], for which the “fiber score / MBP score” value in test [1] (1 µM) was 0.752 ± 0.037. Besides, in test [2] (1 µM), the myelination is -26.2 (inactive).
On the same counts, the results for `COC(=O)Nc1nc2cc(C(=O)c3ccc(F)cc3)ccc2[nH]1` [Flubendazole] are 0.494 and -24 (inactive).
As for `CN1CCN2c3ncccc3Cc3ccccc3C2C1` (stereo not given) [Remergil], the “fiber score / MBP score” value in test [1] (1 µM) is 0.819; in test [1] (5 µM), 0.663. The figures for the myelination in test [2] (1 µM) and in test [2] (5 µM) were 4.96 (inactive) and -19.4 (inactive), respectively.
Regarding `O=c1[nH]cc(F)c(=O)[nH]1` [5-Fluorouracil], the “fiber score / MBP score” value in test [1] (1 µM) came to 1.24. Further, the myelination in test [2] (1 µM) was 174.
In the case of `Nc1ccc(S(=O)(=O)c2ccc(N)cc2)cc1` [Dapsone], the “fiber score / MBP score” value came out at 0.932 in test [1] (1 µM) and 0.925 in test [1] (5 µM). Also, the myelination in test [2] (1 µM) is -3.07 (inactive); in test [2] (5 µM), -4.22 (inactive).
On the same counts, the results for `COc1ccc(CC2c3cc(OC)c(OC)cc3CC[N+]2(C)CCC(=O)OCCCCCOC(=O)CC[N+]2(C)CCc3cc(OC)c(OC)cc3C2Cc2ccc(OC)c(OC)c2)cc1OC` (stereo not given) [Atracurium] are 0.771, 0.948, -11.6 (inactive) and 63.1.
On the same counts, the results for `Cc1onc(-c2ccccc2)c1-c1ccc(S(N)(=O)=O)cc1` [Valdecoxib] are 0.873, 0.733, -12.1 (inactive) and -45.9 (inactive).
As for `CN1CCN(C2=Nc3cc(Cl)ccc3Nc3ccccc32)CC1` [Clozapine], the “fiber score / MBP score” value in test [1] (1 µM) worked out at 0.395. Besides, the myelination in test [2] (1 µM) was -14.8 (inactive).
Taken in the same sequence, the figures for `C=C(CC)C(=O)c1ccc(OCC(=O)O)c(Cl)c1Cl` [Ethacrynic Acid] were 2.03 and 32.2 (inactive).
Turning to `CNC[C@H](O)c1ccc(O)c(O)c1` [Epinephrine], the “fiber score / MBP score” value in test [1] (1 µM) was 0.884; in test [1] (5 µM), 3.29. The myelination is 2.28 (inactive) in test [2] (1 µM) and 38.8 (inactive) in test [2] (5 µM).
On the same counts, the results for `NC(=O)N1c2ccccc2CC(=O)c2ccccc21` [Oxcarbazepine] are 1.02, 1.17, 3.46 (inactive) and 196.
Taken in the same sequence, the figures for `CS(N)(=O)=O` [Methanesulfonamide] were 0.63, 0.693, -10.9 (inactive) and -10.7 (inactive).
Consider `CC(=O)NCCCCCCNC(C)=O` [Hexamethylene bisacetamide], for which the “fiber score / MBP score” value in test [1] (1 µM) was 0.663; in test [1] (5 µM), 0.981. For the same compound, the myelination in test [2] (1 µM) is -0.00866 (inactive); in test [2] (5 µM), -2.54 (inactive).
For `Clc1ccc(CO/N=C(\Cn2ccnc2)c2ccc(Cl)cc2Cl)c(Cl)c1` [Oxiconazole], the “fiber score / MBP score” value in test [1] (1 µM) was 0.501. Further, in test [2] (1 µM), the myelination was -25.1 (inactive).
Consider `CCCCNC(=O)NS(=O)(=O)c1ccc(C)cc1` [Tolbutamide], for which the “fiber score / MBP score” value in test [1] (1 µM) was 0.923; in test [1] (5 µM), 0.898. For the same compound, the myelination in test [2] (1 µM) was -1.85 (inactive); in test [2] (5 µM) it was -4.03 (inactive).
On to `Cc1ccsc1C(=CCCN1CCC[C@@H](C(=O)O)C1)c1sccc1C` [Tiagabine], for which the “fiber score / MBP score” value in test [1] (1 µM) came to 0.656; in test [1] (5 µM), 0.716. In addition, the values for the myelination in test [2] (1 µM) and in test [2] (5 µM) were -23.8 (inactive) and -16.6 (inactive), respectively.
For `Cc1ccc(O)c([C@H](CCN(C(C)C)C(C)C)c2ccccc2)c1` [Tolterodine], the “fiber score / MBP score” value in test [1] (1 µM) came to 0.747. Moreover, the myelination in test [2] (1 µM) was -15.9 (inactive).
Taken in the same sequence, the figures for `CC[C@H]1OC(=O)[C@H](C)C(=O)[C@H](C)[C@@H](O[C@@H]2O[C@H](C)C[C@H](N(C)C)[C@H]2O)[C@](C)(OC)C[C@@H](C)C(=O)[C@H](C)[C@H]2N(CCCCn3cnc(-c4cccnc4)c3)C(=O)O[C@]12C` [Telithromycin] were 0.819 and -3.78 (inactive).
For the compound `COC(=O)C1=C(C)NC(C)=C(C(=O)OC)C1c1ccccc1[N+](=O)[O-]` [Nifedipine], the results for the “fiber score / MBP score” value in test [1] (1 µM) and in test [1] (5 µM) were 0.768 and 0.919, respectively. In addition, the myelination in test [2] (1 µM) is -18.3 (inactive); in test [2] (5 µM) it was 10 (inactive).
On the same counts, the results for `CCc1c(C)[nH]c2c1C(=O)C(CN1CCOCC1)CC2` (stereo not given) [Molindone] are 0.619, 0.498, -21 (inactive) and -25.8 (inactive).
In the case of `CCCCCNC(=N)N/N=C/c1c[nH]c2ccc(OC)cc12` [Tegaserod], the “fiber score / MBP score” value in test [1] (1 µM) came out at 0.56. For the same compound, the myelination in test [2] (1 µM) is -17.1 (inactive).
As to `CN(C)CCCN1c2ccccc2CCc2ccccc21` [Imipramine], the “fiber score / MBP score” value in test [1] (1 µM) stood at 0.817; in test [1] (5 µM), 0.517. Moreover, the myelination in test [2] (1 µM) is -3.36 (inactive); in test [2] (5 µM), -6.74 (inactive).
Taken in the same sequence, the figures for `Clc1ccc2nsnc2c1NC1=NCCN1` [Tizanidine] were 0.796, 0.443, -26.5 (inactive) and -54.3 (inactive).
Taken in the same sequence, the figures for `C[C@]12C=CC(=O)C=C1CC[C@@H]1[C@@H]2[C@@H](O)C[C@@]2(C)[C@H]1CC[C@]2(O)C(=O)COC(=O)CCC(=O)O` [Prednisolone hemisuccinate] were 0.88, 1.08, 1.93 (inactive) and -1.16 (inactive).
Regarding `CN1CCN(c2c(F)cc3c(=O)c(C(=O)O)cn4c3c2SCC4)CC1` [Rufloxacin], the entries for the “fiber score / MBP score” value in test [1] (1 µM) and in test [1] (5 µM) were 1.05 and 0.68, respectively. The figures for the myelination in test [2] (1 µM) and in test [2] (5 µM) were 62.1 and -35.3 (inactive), respectively.
`Cc1cccc(C)c1NC(=O)C(C)N` (stereo not given) [Tocainide]: the “fiber score / MBP score” value in test [1] (1 µM) was 0.776. For the same compound, the myelination in test [2] (1 µM) was -15 (inactive).
For the compound `CC(C)C(=O)Nc1ccc([N+](=O)[O-])c(C(F)(F)F)c1` [Flutamide], the results for the “fiber score / MBP score” value in test [1] (1 µM) and in test [1] (5 µM) were 0.826 and 0.938, respectively. Also, the myelination in test [2] (1 µM) is -7.82 (inactive); in test [2] (5 µM) it was 5.48 (inactive).
